Results from the OligoGym collection.

Each sequence was assayed against C7orf11 (assay: pooled miR-30 sensor sort-seq; sequence = guide strand). Details: shRNA.
Further: reference of the scale not given here.

How did the sensor-assay potency score (higher = more potent) turn out when TTTTTTCTCTAACACGCCCTGA was run?
The sensor-assay potency score (higher = more potent) was -0.403.

How did the sensor-assay potency score (higher = more potent) turn out when TTCTTTTTTCTCTAACACGCCC was run?
Its sensor-assay potency score (higher = more potent) is -0.504.

How did the sensor-assay potency score (higher = more potent) turn out when TTTGAGTATTGCTGTATTGTTG was run?
The sensor-assay potency score (higher = more potent) was -0.804.

TTGAGTATTGCTGTATTGTTGG was tested. Which sensor-assay potency score (higher = more potent) did it give?
The sensor-assay potency score (higher = more potent) was -0.097.

How did the sensor-assay potency score (higher = more potent) turn out when TTGGCTTATATCCACTACAGAT was run?
Its sensor-assay potency score (higher = more potent) is -1.16.

With TAAATGTTGCAAGTTATCCTAC as the sequence, how does the sensor-assay potency score (higher = more potent) read?
Its sensor-assay potency score (higher = more potent) is 0.0898.

For ATATCCACTACAGATACTGGTT, which sensor-assay potency score (higher = more potent) is on record?
The sensor-assay potency score (higher = more potent) was -0.708.

Which sensor-assay potency score (higher = more potent) does the source give for TCTAATATCAACAATACCTGAT here?
The sensor-assay potency score (higher = more potent) was 0.0324.

How did the sensor-assay potency score (higher = more potent) turn out when TTATATCCACTACAGATACTGG was run?
The sensor-assay potency score (higher = more potent) was -1.05.

Which sensor-assay potency score (higher = more potent) does the source give for TTTTTCTCTAACACGCCCTGAT here?
Its sensor-assay potency score (higher = more potent) is 0.0567.

With TCCAACTCATTAGACATTCTTT as the sequence, how does the sensor-assay potency score (higher = more potent) read?
The sensor-assay potency score (higher = more potent) was -1.12.

TAATTATCCAATCAAAGTCATC was tested. Which sensor-assay potency score (higher = more potent) did it give?
The sensor-assay potency score (higher = more potent) was -1.65.

Each sequence was assayed against C7orf47 in the same assay as above. Details: shRNA.

Which sensor-assay potency score (higher = more potent) does the source give for TCACACAAGATGGTCATGTCTG here?
Its sensor-assay potency score (higher = more potent) is -0.315.

For TGGAGATTCATAAAATAGCGTT, which sensor-assay potency score (higher = more potent) is on record?
Its sensor-assay potency score (higher = more potent) is -0.725.

Which sensor-assay potency score (higher = more potent) does the source give for ATTCATAAAATAGCGTTTCTGG here?
The sensor-assay potency score (higher = more potent) was -0.587.

How did the sensor-assay potency score (higher = more potent) turn out when TTTCTGGGTCACACAAGATGGT was run?
The sensor-assay potency score (higher = more potent) was -1.07.

TCATAAAATAGCGTTTCTGGGT was tested. Which sensor-assay potency score (higher = more potent) did it give?
The sensor-assay potency score (higher = more potent) was -0.72.

TAGTTTAACACAAAAATACGAA was tested. Which sensor-assay potency score (higher = more potent) did it give?
The sensor-assay potency score (higher = more potent) was -0.764.

How did the sensor-assay potency score (higher = more potent) turn out when TAACACAAAAATACGAACTAGC was run?
Its sensor-assay potency score (higher = more potent) is 0.2.

Which sensor-assay potency score (higher = more potent) does the source give for AAGATGGTCATGTCTGGCCCAG here?
The sensor-assay potency score (higher = more potent) was -1.42.

For TAAAATAGCGTTTCTGGGTCAC, which sensor-assay potency score (higher = more potent) is on record?
The sensor-assay potency score (higher = more potent) was 0.138.

TGGGTCACACAAGATGGTCATG was tested. Which sensor-assay potency score (higher = more potent) did it give?
Its sensor-assay potency score (higher = more potent) is -1.71.

For TAGCGTTTCTGGGTCACACAAG, which sensor-assay potency score (higher = more potent) is on record?
The sensor-assay potency score (higher = more potent) was -0.834.

How did the sensor-assay potency score (higher = more potent) turn out when TTCTGGGTCACACAAGATGGTC was run?
The sensor-assay potency score (higher = more potent) was -1.8.

These sequences were tested against C7orf69 in the same assay as above. Details: shRNA.

With AAGTCCAGAGTTAAGAACCAGC as the sequence, how does the sensor-assay potency score (higher = more potent) read?
Its sensor-assay potency score (higher = more potent) is -0.81.

How did the sensor-assay potency score (higher = more potent) turn out when TGATAGTTTGACAAAACTTGTA was run?
The sensor-assay potency score (higher = more potent) was -0.512.

With TTGTAGAGAAGTCCAGAGTTAA as the sequence, how does the sensor-assay potency score (higher = more potent) read?
The sensor-assay potency score (higher = more potent) was -1.47.

With TTGATAGTTTGACAAAACTTGT as the sequence, how does the sensor-assay potency score (higher = more potent) read?
Its sensor-assay potency score (higher = more potent) is -1.4.

For TTCAGCTCTCCTATCCGTGCAA, which sensor-assay potency score (higher = more potent) is on record?
The sensor-assay potency score (higher = more potent) was 0.252.

Which sensor-assay potency score (higher = more potent) does the source give for TTTCCATCCATGACCAACTTTT here?
The sensor-assay potency score (higher = more potent) was -0.995.

How did the sensor-assay potency score (higher = more potent) turn out when TTGCTCTGCATTTGATAGTTTG was run?
Its sensor-assay potency score (higher = more potent) is -1.46.

Which sensor-assay potency score (higher = more potent) does the source give for TTTGATAGTTTGACAAAACTTG here?
The sensor-assay potency score (higher = more potent) was -0.171.

With TAGTTTGACAAAACTTGTAGAG as the sequence, how does the sensor-assay potency score (higher = more potent) read?
The sensor-assay potency score (higher = more potent) was -0.507.

With TTTGCTCTGCATTTGATAGTTT as the sequence, how does the sensor-assay potency score (higher = more potent) read?
The sensor-assay potency score (higher = more potent) was -0.51.

With ATAGTTTGACAAAACTTGTAGA as the sequence, how does the sensor-assay potency score (higher = more potent) read?
Its sensor-assay potency score (higher = more potent) is -0.39.

Which sensor-assay potency score (higher = more potent) does the source give for AAAACTTGTAGAGAAGTCCAGA here?
Its sensor-assay potency score (higher = more potent) is -0.425.

The sequences below were run against C8B in the same assay as above. Details: shRNA.

With TAAGAGTATAATCTCCTCTCTC as the sequence, how does the sensor-assay potency score (higher = more potent) read?
Its sensor-assay potency score (higher = more potent) is 0.0444.

TTTAGTATGAGAGAATCGTTTG was tested. Which sensor-assay potency score (higher = more potent) did it give?
Its sensor-assay potency score (higher = more potent) is -0.791.

With TTACACACCTTCCTGTCTGTGC as the sequence, how does the sensor-assay potency score (higher = more potent) read?
Its sensor-assay potency score (higher = more potent) is 0.539.
